Results on 39 compounds are retold here after ChEMBL document CHEMBL4513135, “CO-ADD screening of IQOG CSIS (Spain) compounds”.

One assay relates to Klebsiella pneumoniae. The conditions noted are these: Concentration 32 ug.mL-1, ASSAY_TEST Inhibition of Bacterial Growth, detection method Absorption (OD600), MEDIA CAMHB, plate type 384well, NBS, CORNING #3640, time 18 hr.
In another assay the test system is Candida albicans. The conditions noted are these: 32 ug/mL.
A further assay relates to Cryptococcus neoformans. The conditions noted are these: Concentration 32 ug.mL-1, ASSAY_TEST Inhibition of Fungal Growth, detection method Resazurin, Absorption (OD600-OD570), plate type 384well, NBS, CORNING #3640. A general note: The colour change of resazurin is a common sign of viable cells or microbes.

Several values for one entry are separate records, joined by “and”; a condition that tells them apart may be missing. Equal values may be shown once. Measured potencies and affinities stand elsewhere.

A word on the Inhibition: it is the relative decrease from the control value, in per cent. As to `C#CCN(C)Cc1cc2cc(OCc3ccc(OC(=O)N(C)C)c4ncccc34)ccc2n1C`, the results for the Inhibition in the assay with Klebsiella pneumoniae, in the assay on Candida albicans and with Cryptococcus neoformans were -0.57%, 1.92% and -64.25%, respectively.

On to `OCC(Cc1cnc[nH]1)NCc1ccccc1` (configuration not stated), for which the Inhibition is 4.01% in the assay on Klebsiella pneumoniae, 0.31% in the assay on Candida albicans and 1.68% with Cryptococcus neoformans.

For the compound `NNC(=O)c1cn(Cc2ccccc2)c2ccccc12`, the figures for the Inhibition in the assay on Klebsiella pneumoniae, in the assay on Candida albicans and in the assay on Cryptococcus neoformans were 10.74%, 0.77% and 3.84%, respectively.

In the case of `C#CCN1CCc2nc(N)c(C#N)c(-c3ccccc3)c2C1`, the Inhibition was 13.26% and 8.28% with Klebsiella pneumoniae (32 ug/mL); 1.84% and 1.59% with Candida albicans; -44.69% and -39.47% with Cryptococcus neoformans (32 ug/mL).

For `C#CCN(C)Cc1cc2cc(OC(=O)N(C)C)ccc2n1C`, the Inhibition is -2.9% in the assay with Klebsiella pneumoniae, 3.66% in the assay on Candida albicans and -26.57% with Cryptococcus neoformans.

On to `C#CCN1CCc2nc3ncccc3c(N)c2C1.Cl`, for which the figures for the Inhibition with Klebsiella pneumoniae, with Candida albicans and with Cryptococcus neoformans were 8.58%, 2.69% and -56.71%, respectively.

With `Nc1c2c(nc3ccccc13)CCN(Cc1ccccc1)C2`, the Inhibition in the assay with Klebsiella pneumoniae was 4.75%; in the assay with Candida albicans, -0.35%; with Cryptococcus neoformans, -78.39%.

With `CNCc1cn(C)c2ccc(OC)cc12.Cl`, the Inhibition with Klebsiella pneumoniae was 11.42%; in the assay on Candida albicans, 1.37%; with Cryptococcus neoformans, -1.31%.

Consider `Cc1ccc(C=C(C#N)C#N)cc1`, for which the Inhibition with Klebsiella pneumoniae is 9.23%; in the assay on Candida albicans it was 0.34%; with Cryptococcus neoformans it was -5.46%.

With `[N-]=[N+]=NCC(=O)c1ccc(Br)cc1`, the figures for the Inhibition in the assay on Klebsiella pneumoniae, in the assay on Candida albicans and in the assay with Cryptococcus neoformans were 7.99%, 3.1% and -9.49%, respectively.

For `O=C(N1[C@H]2CC[C@@H]1C(c1nnn[nH]1)C2)C(F)(F)F` (some centres not stated), the Inhibition in the assay on Klebsiella pneumoniae is 13.67%; with Candida albicans, 1.81%; in the assay with Cryptococcus neoformans, -32.17%.

As to `CCOc1nc2nc(C)c(C(=O)O)cc2c(-c2ccccc2)c1C#N`, the values for the Inhibition in the assay with Klebsiella pneumoniae, in the assay on Candida albicans and in the assay on Cryptococcus neoformans were 7.3%, 1.34% and -54.07%, respectively.

As to `Cc1nc(N)c(C#N)cc1C(=O)O`, the Inhibition is -3.56% in the assay on Klebsiella pneumoniae, 1.23% with Candida albicans and -34.98% in the assay on Cryptococcus neoformans.

Consider `CCOC(=O)C1=C(C)OC(=O)CC1c1ccccc1` (configuration not stated), for which the Inhibition with Klebsiella pneumoniae was 8.11%; in the assay with Candida albicans, 4.72%; in the assay with Cryptococcus neoformans, -25.58%.

As for `CN(C)C(=O)Oc1ccc(CCl)c2cccnc12`, the results for the Inhibition with Klebsiella pneumoniae, in the assay on Candida albicans and in the assay on Cryptococcus neoformans were 13.45%, 4.55% and -46.72%, respectively.

In the case of `Cl.ClCCN1CCCC1`, the Inhibition is 3.45% in the assay on Klebsiella pneumoniae, 5.34% with Candida albicans and -1.83% in the assay on Cryptococcus neoformans.

Consider `COc1cc(C2C(C#N)=C(N)Oc3c2ccc2ccccc32)cc(OC)c1OC` (configuration not stated), for which the Inhibition in the assay with Klebsiella pneumoniae was 3.14%; in the assay with Candida albicans, -0.44%; in the assay with Cryptococcus neoformans it was -3.68%.

For `C#CCN1CCc2nc3nc(OC)c(C#N)cc3c(N)c2C1`, the Inhibition is 9.96% in the assay on Klebsiella pneumoniae, 0.5% in the assay on Candida albicans and -73.36% in the assay on Cryptococcus neoformans.

For `C#CCN(C)Cc1cc2cc(OCCCC3CCN(Cc4ccc(OC(=O)N(C)C)c5ncccc45)CC3)ccc2n1C`, the Inhibition was 4.78% with Klebsiella pneumoniae, 5.51% in the assay on Candida albicans and -77.63% in the assay with Cryptococcus neoformans.

Regarding `C#CCN1CCc2nc3nc(Cl)c(C#N)cc3c(N)c2C1`, the Inhibition in the assay on Klebsiella pneumoniae was 7.38%; in the assay on Candida albicans, 0.36%; in the assay with Cryptococcus neoformans, -89.58%.

For the compound `CN1CC=C(c2cccn2C)CC1`, the Inhibition in the assay on Klebsiella pneumoniae was 7.84%; in the assay with Candida albicans, 3.67%; in the assay on Cryptococcus neoformans, -4.6%.

`O=C(CBr)NCc1ccccc1`: the Inhibition in the assay on Klebsiella pneumoniae stood at 15.98%; in the assay on Candida albicans it was 10.2%; in the assay with Cryptococcus neoformans it was 6.35%.

On to `CCOC(=O)c1cn(Cc2ccccc2)c2ccccc12`, for which the Inhibition in the assay on Klebsiella pneumoniae was 3.42%; with Candida albicans, -1.33%; in the assay on Cryptococcus neoformans, -2.24%.

Consider `COc1ccc(C=C(C#N)C#N)cc1OC`, for which the Inhibition in the assay on Klebsiella pneumoniae was 6.42%; in the assay with Candida albicans, 0.87%; in the assay with Cryptococcus neoformans, -1.94%.

Turning to `CN1CC=C(c2cccn2C)CC1.Cl`, the Inhibition was 8.46% with Klebsiella pneumoniae, 3.38% in the assay with Candida albicans and -2.75% in the assay on Cryptococcus neoformans.

Consider `CCOC(=O)C1=C(OC)OC(=O)CC1c1ccccc1` (configuration not stated), for which the Inhibition with Klebsiella pneumoniae is 18.96%; in the assay on Candida albicans, 1.67%; in the assay on Cryptococcus neoformans, -58.88%.

With `NNCCCc1c[nH]c2ccccc12.O=C(O)/C=C/C(=O)O`, the figures for the Inhibition with Klebsiella pneumoniae, in the assay with Candida albicans and with Cryptococcus neoformans were 10.99%, 1.63% and 4.26%, respectively.

For `Cc1ccc(S(=O)(=O)N2[C@H]3CC[C@@H]2CC3)cc1`, the Inhibition is 13.85% with Klebsiella pneumoniae, 3.38% in the assay on Candida albicans and -10.99% in the assay on Cryptococcus neoformans.

Turning to `CC1CC(=O)Nc2nc3c(c(N)c21)CCCC3` (configuration not stated), the results for the Inhibition in the assay with Klebsiella pneumoniae, with Candida albicans and in the assay on Cryptococcus neoformans were 14.16%, 2.93% and -54.55%, respectively.

Take `N#CC(C#N)=Cc1ccc(Cl)cc1`: the Inhibition was 17.25% in the assay on Klebsiella pneumoniae, 0.02% in the assay on Candida albicans and -1.11% in the assay with Cryptococcus neoformans.

For the compound `COc1ccc2c(c1)cc(C[N+](C)(C)C)n2C.[I-]`, the Inhibition was 16.42% in the assay with Klebsiella pneumoniae, 1% in the assay on Candida albicans and -0.09% in the assay on Cryptococcus neoformans.

Take `Nc1c2c(nc3c1C(c1ccccc1)CC(=O)N3)CCCC2` (configuration not stated): the Inhibition was 11.64% in the assay with Klebsiella pneumoniae, 1% with Candida albicans and -63.29% with Cryptococcus neoformans.

On to `N#CCC(=O)c1ccccc1`, for which the Inhibition was 12.74% in the assay with Klebsiella pneumoniae, 10.4% in the assay with Candida albicans and -3.25% with Cryptococcus neoformans.

Turning to `Cl.ClCCN1CCCCC1`, the Inhibition is 11.31% in the assay on Klebsiella pneumoniae, 4.96% with Candida albicans and -9.27% in the assay with Cryptococcus neoformans.

Consider `NNC(=O)c1cccnc1` [NICOTINIC ACID HYDRAZIDE], for which the Inhibition in the assay on Klebsiella pneumoniae was 3.91%; with Candida albicans, 1.56%; in the assay with Cryptococcus neoformans, -4.91%.

Take `CCOC(=O)c1cc2cc(OC(=O)NC3CCN(Cc4ccccc4)CC3)ccc2[nH]1`: the Inhibition was 1.99% with Klebsiella pneumoniae, 0.56% with Candida albicans and -41.14% with Cryptococcus neoformans.

Consider `Cc1ccccc1C=C(C#N)C#N`, for which the Inhibition in the assay with Klebsiella pneumoniae was -3.33%; in the assay with Candida albicans it was -0.55%; in the assay on Cryptococcus neoformans, -4.61%.

With `CCOC(=O)C1=C(C)NC(=O)CC1c1ccccc1` (configuration not stated), the values for the Inhibition with Klebsiella pneumoniae, with Candida albicans and in the assay with Cryptococcus neoformans were 18.92%, 2.43% and -58.04%, respectively.

For the compound `N#Cc1cc(C#N)c(N2C3CCC2CC3)nc1N`, the Inhibition was -5.68% in the assay with Klebsiella pneumoniae, 3.02% in the assay on Candida albicans and -1.32% in the assay on Cryptococcus neoformans.
